According to PubChem BioAssay (NCATS):
Inconclusive results are not listed. Unmarked numbers belong to inactive results. The call rests on the fitted dose curve; in most records, active means well fitted inhibition curve with a large enough effect; inconclusive means small, poorly fitted or top-dose-only effect; inactive means no such curve, though single readings can be large or run the other way.

These compounds were tested on Zika virus NS2B-NS3 protease (unlinked complex) (assay: Primary screen GU Rhodamine qHTS for Zika virus inhibitors: Unlinked NS2B-NS3 protease assay (AID 1347159; further: nearly all actives have a fitted effect of over 60% in size)). Settings: Recombinant ZIKV NS2B-NS3 protease, Rhodamine110 substrate fluorescence; series mostly up to 107 µM; activity change, negative = inhibition: at the top concentration.
How it was run: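 A qHTS format was used, with compound concentrations ranging up to 114 microM. Each compound was preincubated with 25 nM NS2B-NS3 protease, and the substrate was then added at 1.5 microM. Curves were fitted with a 4-parameter Hill model.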
On the % scale 0 is the no-effect control and ±100 the full control effect.

Row | Structure (SMILES) | activity change, negative = inhibition [%]
1 | CC(=O)O[C@]1(C(C)=O)CC[C@H]2[C@@H]3C[C@H](C)C4=CC(=O)CC[C@]4(C)[C@H]3CC[C@@]21C | -10.9
2 | CC(CCc1ccccc1)NCC(O)c1ccc(O)c(C(N)=O)c1 (centres undefined) | 24.1
3 | Nc1ccn([C@@H]2O[C@H](CO)[C@@H](O)C2(F)F)c(=O)n1 | 40.5
4 | CC(C)(C)CC(C)(C)c1ccc(OCCOCC[N+](C)(C)Cc2ccccc2)cc1 | 217
